For some assays here: Measured potencies and affinities stand elsewhere.
Legend:
Set-up in all cases: scale not given: direction of the effect not stated beside the values
[1] = biological target: Protein translocase subunit SecA (Escherichia coli (strain K12)) (UniProt P10408); assay: Assay to Identify E. coli SecA ATPase Inhibitors; format: functional; settings: 30 µM
[2] = biological target: T1, Ubiquitin-activating enzyme e1, putative (Leishmania donovani (strain BPK282A1)) (UniProt E9BSI1); assay: Leishmania donovani Ubiquitin Activating Enzyme (LdE1); format: functional; settings: 30 µM
T1 sequence (whole entry): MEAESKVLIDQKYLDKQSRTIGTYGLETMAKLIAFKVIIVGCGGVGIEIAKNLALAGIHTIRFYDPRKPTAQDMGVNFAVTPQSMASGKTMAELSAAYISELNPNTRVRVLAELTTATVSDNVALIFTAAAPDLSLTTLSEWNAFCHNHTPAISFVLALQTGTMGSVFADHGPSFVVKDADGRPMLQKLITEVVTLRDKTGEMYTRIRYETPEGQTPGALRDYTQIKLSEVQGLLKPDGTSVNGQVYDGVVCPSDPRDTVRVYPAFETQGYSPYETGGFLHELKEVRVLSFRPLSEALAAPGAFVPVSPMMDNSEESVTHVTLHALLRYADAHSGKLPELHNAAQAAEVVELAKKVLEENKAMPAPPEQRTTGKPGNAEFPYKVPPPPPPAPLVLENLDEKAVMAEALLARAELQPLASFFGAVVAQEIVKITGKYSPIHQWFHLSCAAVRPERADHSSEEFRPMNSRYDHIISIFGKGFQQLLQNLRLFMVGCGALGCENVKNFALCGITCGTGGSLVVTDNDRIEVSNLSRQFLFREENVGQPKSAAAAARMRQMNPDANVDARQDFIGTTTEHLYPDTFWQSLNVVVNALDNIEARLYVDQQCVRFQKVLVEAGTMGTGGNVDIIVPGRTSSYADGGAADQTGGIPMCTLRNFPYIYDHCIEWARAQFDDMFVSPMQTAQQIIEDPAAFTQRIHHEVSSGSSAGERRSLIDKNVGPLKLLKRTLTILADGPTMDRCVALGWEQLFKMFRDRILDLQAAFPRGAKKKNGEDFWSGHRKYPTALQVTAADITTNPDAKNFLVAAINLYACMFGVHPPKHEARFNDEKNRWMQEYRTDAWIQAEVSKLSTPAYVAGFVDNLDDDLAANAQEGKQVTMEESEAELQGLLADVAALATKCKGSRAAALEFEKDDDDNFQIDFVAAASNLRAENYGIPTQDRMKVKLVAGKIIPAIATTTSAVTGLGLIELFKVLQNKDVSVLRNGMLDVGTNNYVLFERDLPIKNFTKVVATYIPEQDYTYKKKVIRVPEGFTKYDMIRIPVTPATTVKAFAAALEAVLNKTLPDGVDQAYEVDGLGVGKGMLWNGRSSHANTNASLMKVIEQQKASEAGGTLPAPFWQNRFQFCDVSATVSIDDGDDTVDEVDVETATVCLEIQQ

[3] = biological target: AMP-activated protein kinase, AMPK (Homo sapiens) (UniProt P54646+O43741+P54619+Q9UGJ0+Q9Y478+Q13131+Q9UGI9); assay: AMP-dependent Kinase enzyme assay. An in vitro enzyme assay that detects ADP turnover that is directly proportional to AMPK activity. This uses naive AMPK that is activated during the assay with MK-8722; format: functional; settings: 30 µM
[4] = biological target: Sialic acid-binding Ig-like lectin 9 (Homo sapiens) (UniProt Q9Y336); assay: Hs-Siglec9 ALPHAscreen SOP 20170721; settings: 10 µM
Trypanosoma cruzi = assay: Trypanosoma cruzi phosphomannomutase and mannose-1-phosphate guanylyltransferase assay; format: functional; settings: 10 µM
[5] = biological target: T2, Arginase-2, mitochondrial (Homo sapiens) (UniProt P78540); assay: in vitro enzyme assay to detect the production of urea directly proportional to the activity of Arginase II; format: functional; settings: 33.3 µM; also: in the data most compounds retested in dose-response had high values
T2 sequence (whole entry): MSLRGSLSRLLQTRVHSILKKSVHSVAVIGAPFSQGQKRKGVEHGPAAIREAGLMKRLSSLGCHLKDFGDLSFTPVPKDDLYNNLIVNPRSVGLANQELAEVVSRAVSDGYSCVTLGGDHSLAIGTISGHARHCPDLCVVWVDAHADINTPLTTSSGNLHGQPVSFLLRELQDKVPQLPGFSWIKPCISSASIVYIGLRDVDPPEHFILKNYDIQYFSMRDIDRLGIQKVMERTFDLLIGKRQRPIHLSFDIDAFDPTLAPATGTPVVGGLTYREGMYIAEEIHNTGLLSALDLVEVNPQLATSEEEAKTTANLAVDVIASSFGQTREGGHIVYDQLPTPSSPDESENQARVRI

[6] = biological target: T3, Proteasome subunit beta (Trypanosoma cruzi) (UniProt O96673); assay: Trypanosoma cruzi proteasome chymotrypsin-like activity (TcProtChymo) assay.; also: in the data most compounds retested in dose-response had high values; format: functional; settings: 9.37 µM
T3 sequence (whole entry): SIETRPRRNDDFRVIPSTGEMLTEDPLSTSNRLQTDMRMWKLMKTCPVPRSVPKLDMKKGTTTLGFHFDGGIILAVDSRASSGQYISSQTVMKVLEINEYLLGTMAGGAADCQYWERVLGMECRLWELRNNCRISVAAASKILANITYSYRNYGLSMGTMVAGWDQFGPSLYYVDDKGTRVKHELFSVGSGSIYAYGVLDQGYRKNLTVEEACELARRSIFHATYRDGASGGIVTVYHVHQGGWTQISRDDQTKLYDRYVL

Homo sapiens = species: Homo sapiens; assay: To identify inhibition of the IFN signalling (Jak-Stat) pathway via expression of an eGFP reporter gene under the control of an IFN-stimulated response element (ISRE) containing MxA promoter.; format: functional; settings: 30 µM
[7] = biological target: T4, Tyrosyl-tRNA synthetase, putative (Trypanosoma cruzi (strain CL Brener)) (UniProt Q4DSP6); assay: Trypanosoma cruzi tyrosyl tRNA synthetase (TcYRS) _High Tyrosine SOP; format: functional; settings: 30 µM; also: in the data most compounds retested in dose-response had high values
T4 sequence (whole entry): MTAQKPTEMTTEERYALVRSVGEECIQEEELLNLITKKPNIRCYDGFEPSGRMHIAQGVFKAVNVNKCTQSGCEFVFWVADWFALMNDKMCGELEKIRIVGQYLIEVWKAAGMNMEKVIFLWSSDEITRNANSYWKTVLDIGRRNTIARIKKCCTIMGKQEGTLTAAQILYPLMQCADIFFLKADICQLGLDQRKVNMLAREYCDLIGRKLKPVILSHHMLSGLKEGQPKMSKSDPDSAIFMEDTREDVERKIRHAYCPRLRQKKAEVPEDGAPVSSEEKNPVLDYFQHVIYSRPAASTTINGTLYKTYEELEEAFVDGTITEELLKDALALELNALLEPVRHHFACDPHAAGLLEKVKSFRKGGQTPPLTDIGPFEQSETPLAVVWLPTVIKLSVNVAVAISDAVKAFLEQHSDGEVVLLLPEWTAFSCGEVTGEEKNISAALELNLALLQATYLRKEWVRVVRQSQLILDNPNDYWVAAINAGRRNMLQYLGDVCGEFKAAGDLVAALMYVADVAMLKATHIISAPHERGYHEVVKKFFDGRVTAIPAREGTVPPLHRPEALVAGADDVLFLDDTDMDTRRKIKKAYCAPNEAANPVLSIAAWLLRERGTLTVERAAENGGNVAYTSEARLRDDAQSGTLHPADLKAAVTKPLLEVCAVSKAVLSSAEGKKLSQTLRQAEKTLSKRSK

[8] = biological target: T4, Tyrosyl-tRNA synthetase, putative (Trypanosoma cruzi (strain CL Brener)); assay: Trypanosoma cruzi tyrosyl tRNA synthetase (TcYRS) SOP; format: functional; settings: 30 µM
[9] = biological target: Chromo domain-containing protein 1 (Saccharomyces cerevisiae (strain ATCC 204508 / S288c) (Baker's yeast)) (UniProt P32657); assay: ScCHD-1 Enzyme Inhibition Assay; format: functional; settings: 30 µM; also: in the data most compounds retested in dose-response had high values
Sequence of Chromo domain-containing protein 1 (Saccharomyces cerevisiae (strain ATCC 204508 / S288c) (Baker's yeast)) (P32657 whole entry, the tested form may be a part): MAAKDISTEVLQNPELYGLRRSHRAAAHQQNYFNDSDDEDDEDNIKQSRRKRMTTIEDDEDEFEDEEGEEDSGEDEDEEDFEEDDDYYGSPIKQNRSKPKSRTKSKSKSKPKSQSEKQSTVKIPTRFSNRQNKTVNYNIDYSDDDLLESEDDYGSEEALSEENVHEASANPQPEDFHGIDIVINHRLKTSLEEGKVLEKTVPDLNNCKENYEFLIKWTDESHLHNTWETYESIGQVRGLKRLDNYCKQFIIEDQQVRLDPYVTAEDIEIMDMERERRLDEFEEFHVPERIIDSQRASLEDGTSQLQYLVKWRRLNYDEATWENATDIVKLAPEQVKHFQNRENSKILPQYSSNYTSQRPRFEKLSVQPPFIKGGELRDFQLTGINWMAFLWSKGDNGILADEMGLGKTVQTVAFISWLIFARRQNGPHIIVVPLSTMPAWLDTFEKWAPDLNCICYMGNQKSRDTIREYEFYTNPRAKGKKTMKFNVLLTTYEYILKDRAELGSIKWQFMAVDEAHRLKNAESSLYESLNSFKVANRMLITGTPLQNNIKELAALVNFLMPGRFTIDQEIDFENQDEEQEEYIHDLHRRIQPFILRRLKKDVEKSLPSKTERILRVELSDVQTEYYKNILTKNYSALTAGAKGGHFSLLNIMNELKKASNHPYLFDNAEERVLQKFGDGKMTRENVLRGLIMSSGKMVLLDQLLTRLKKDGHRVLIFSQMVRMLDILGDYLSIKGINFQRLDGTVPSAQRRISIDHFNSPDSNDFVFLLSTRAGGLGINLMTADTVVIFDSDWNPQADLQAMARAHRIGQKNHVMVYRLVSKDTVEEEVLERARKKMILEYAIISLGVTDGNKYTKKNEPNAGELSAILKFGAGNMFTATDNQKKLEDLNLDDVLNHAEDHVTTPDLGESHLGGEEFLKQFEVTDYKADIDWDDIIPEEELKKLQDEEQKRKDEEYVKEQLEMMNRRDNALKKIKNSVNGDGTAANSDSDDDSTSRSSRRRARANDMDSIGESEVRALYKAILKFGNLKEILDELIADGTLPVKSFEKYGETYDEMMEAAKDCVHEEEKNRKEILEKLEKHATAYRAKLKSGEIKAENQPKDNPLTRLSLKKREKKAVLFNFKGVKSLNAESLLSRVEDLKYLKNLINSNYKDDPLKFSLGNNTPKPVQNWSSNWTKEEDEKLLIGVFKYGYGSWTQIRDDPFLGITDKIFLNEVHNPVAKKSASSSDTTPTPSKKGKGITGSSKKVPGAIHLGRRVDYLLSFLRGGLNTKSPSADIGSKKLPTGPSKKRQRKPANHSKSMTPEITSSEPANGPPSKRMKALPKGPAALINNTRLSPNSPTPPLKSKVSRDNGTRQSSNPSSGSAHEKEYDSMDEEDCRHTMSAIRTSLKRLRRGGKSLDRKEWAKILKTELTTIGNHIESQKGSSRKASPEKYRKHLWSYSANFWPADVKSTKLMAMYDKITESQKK

Sequence of Sialic acid-binding Ig-like lectin 9 (Homo sapiens) (Q9Y336 whole entry): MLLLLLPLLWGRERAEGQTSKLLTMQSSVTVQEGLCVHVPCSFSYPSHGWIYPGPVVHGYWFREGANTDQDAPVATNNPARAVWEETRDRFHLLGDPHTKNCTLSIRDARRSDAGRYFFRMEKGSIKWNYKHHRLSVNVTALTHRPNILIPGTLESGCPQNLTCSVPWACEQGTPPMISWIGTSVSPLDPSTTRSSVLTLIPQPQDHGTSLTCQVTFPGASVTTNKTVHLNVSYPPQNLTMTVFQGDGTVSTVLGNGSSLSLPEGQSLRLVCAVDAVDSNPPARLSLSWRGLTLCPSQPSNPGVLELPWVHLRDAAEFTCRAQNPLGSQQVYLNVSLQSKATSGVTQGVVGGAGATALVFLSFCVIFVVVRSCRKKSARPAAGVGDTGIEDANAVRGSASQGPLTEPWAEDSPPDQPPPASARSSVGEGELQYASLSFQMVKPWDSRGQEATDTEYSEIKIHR
Sequence of Protein translocase subunit SecA (Escherichia coli (strain K12)) (P10408 whole entry): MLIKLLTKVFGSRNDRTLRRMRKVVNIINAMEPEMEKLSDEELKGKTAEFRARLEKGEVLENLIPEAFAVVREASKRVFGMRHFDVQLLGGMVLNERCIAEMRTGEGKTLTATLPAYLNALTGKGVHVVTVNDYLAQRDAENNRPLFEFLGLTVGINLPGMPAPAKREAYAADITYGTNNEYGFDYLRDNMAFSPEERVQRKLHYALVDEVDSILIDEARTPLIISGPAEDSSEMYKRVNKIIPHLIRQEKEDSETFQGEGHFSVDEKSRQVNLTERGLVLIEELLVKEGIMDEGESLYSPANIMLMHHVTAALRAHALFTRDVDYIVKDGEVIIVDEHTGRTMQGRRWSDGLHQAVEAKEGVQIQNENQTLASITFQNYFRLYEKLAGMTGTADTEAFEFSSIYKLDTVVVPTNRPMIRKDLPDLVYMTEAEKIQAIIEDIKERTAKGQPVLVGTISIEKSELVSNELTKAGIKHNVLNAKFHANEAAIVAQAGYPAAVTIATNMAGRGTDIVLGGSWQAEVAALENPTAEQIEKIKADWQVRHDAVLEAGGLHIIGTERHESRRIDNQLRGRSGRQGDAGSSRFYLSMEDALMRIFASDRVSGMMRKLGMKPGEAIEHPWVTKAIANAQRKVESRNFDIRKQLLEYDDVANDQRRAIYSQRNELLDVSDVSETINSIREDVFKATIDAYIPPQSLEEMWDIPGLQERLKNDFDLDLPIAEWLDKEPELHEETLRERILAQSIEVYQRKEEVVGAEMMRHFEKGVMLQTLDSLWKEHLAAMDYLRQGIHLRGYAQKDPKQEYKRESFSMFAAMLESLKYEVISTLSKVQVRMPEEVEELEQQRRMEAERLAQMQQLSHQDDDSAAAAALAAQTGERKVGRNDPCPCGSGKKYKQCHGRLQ

SMILES	Percent Effect [1] [%]	Percent Effect [2] [%]	Percent Effect [3] [%]	Percent Effect [4] [%]	Percent Effect (Trypanosoma cruzi) [%]	Percent Effect [5] [%]	Percent Effect [6] [%]	Percent Effect (Homo sapiens) [%]	Percent Effect [7] [%]	Percent Effect [8] [%]	Percent Effect [9] [%]
O[C@]1(c2ccccn2)CC[C@@H]2CN(Cc3cccc4ncccc34)C[C@@H]21	-4.41	9.46	11.8	-7.79	-1.38	0.696	21.4	21.9	9.68	9.09	-13.1
CCC1CN(CCC(=O)N(C)C)CCN1CCOC (stereo unspecified)	-1.46	16.2	-11.9	3.32	2.74	-0.401	5.04	-13.9	8.37	25.9	-3.8
O=C(COc1coc(CN2CCCCC2)cc1=O)NCc1ccccc1	-1.81	7.89	6.63	2.03	-4.38	-4.73	18.5	-0.295	4.25	10.4	-5.41
O=C(CCc1ccccc1)N1CCn2cc(Cn3cncn3)nc2C1	-2.68	0	5.15	7.21	-3.45	-3.23	14.6	22.4	1.06	-1.28	1.43
Clc1ccc(-n2cc(CNC3CCc4ncnn4C3)cn2)cc1 (stereo unspecified)	-0.3	1.27	7.38	3.29	-2.36	1.5	10.6	7.5	2.08	10.1	-1.43
CCNC(=O)[C@@H]1C[C@@H](NC(=O)Cc2ccccn2)CN1CCCSC	-5.92	0	1.44	-0.868	-4.37	-1.2	6.42	5.01	0	-3.7	0.131
CS(=O)(=O)c1ccc(CNC(=O)N2CCC(C(N)=O)C2)cc1 (stereo unspecified)	-5.24	25.3	-8.85	3.98	8.78	-3.04	14.2	0.909	8.37	26.6	-5.74
CCn1c(C)nnc1CN(C)C1CCN(CCCOC)C1 (stereo unspecified)	-1.09	18.2	-9.12	4.71	3.82	6.11	11.7	-2.93	7.62	25.9	-10.1
CCOc1ncccc1NC(=O)NCC(O)c1ccccc1OC (stereo unspecified)	-2.5	22.8	4.8	-4.05	4.06	4.94	9.75	23.4	3.45	21.5	-7.12
CC(=O)c1cccc(OCC(=O)NS(=O)(=O)c2ccc(C)s2)c1	-6.93	12.7	-2.86	9.9	4.63	-4.56	3.85	-8.7	3.45	13.9	-6.95
CC(C)(C)c1n[nH]c(C2CN(C(=O)c3csnn3)CCO2)n1 (stereo unspecified)	-8.03	18.4	-1.35	7.53	7.5	1.18	2.4	6.98	6.38	15.6	-19.5
O=S1(=O)N=C(SCc2ccc(Cl)cc2)Nc2ccc(F)cc21	-2.41	-7.79	-5.17	-2.88	-1.08	1.94	13.8	21.9	-6.35	-8.97	-10.5
CCCc1cc(C(=O)N2CCCC(n3ccnc3C)C2)[nH]n1 (stereo unspecified)	-3.55	5.06	-3.54	9.52	3.87	3.04	-7.94	15.5	3.45	11.4	-1.51
CCN(CC)C(CNC(=O)c1ccc(S(C)(=O)=O)cc1)c1ccco1 (stereo unspecified)	-2.81	2.7	6.63	-6.01	3.91	-2.5	14.8	8.16	8.91	11	3.77
Cc1ccc(NC2CCN(C(=O)Cn3nc(C)cc3C)CC2)nn1	-1.08	15.8	-0.776	6.59	-0.376	-0.766	17.9	6.37	3.43	12.2	-1.72
CN(Cc1ncc[nH]1)S(=O)(=O)c1cccc(C(=O)N2CCOCC2)c1	-6.58	5.48	4.01	0.744	-1.76	1.82	7.1	0.0404	2.15	7.5	-7.89

Source: ChEMBL document CHEMBL3988442, “University of Dundee, Small-Polar-MMV Screening Library” (2021)
